Here are results for 31 molecules from PubChem BioAssay (NCATS).

SMILES strings stand for the structures. Results filed as inconclusive are left out. Unmarked numbers belong to inactive results. The source made the active and inactive calls. The call rests on the fitted dose curve; in most records, active means well fitted inhibition curve with a large enough effect; inconclusive means small, poorly fitted or top-dose-only effect; inactive means flat fitted curve, though single readings scatter.

One assay concerns PC15. Description: qHTS profiling for inhibitors of Plasmodium falciparum proliferation (AID 504749). Further: potency means the concentration at half of the fitted maximal effect. The conditions noted are these: P. falciparum in erythrocytes, SYBR Green DNA, 72 h; series mostly up to 28.7 µM. In short, it runs like this:
(§1)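 Each compound contacts P. falciparum-infected red blood cells for 72 h at 37 C; lysis buffer (Tris, EDTA, saponin, Triton X, SYBR Green I) is added and fluorescence measured next morning; values normalized to controls.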

The next assay deals with PC26. Described as above. The conditions noted are these: P. falciparum in erythrocytes, SYBR Green DNA, 72 h; series mostly up to 28.7 µM. In short, it runs like this: as §1
Another assay concerns PC49. The assay is described as above. The conditions noted are these: P. falciparum in erythrocytes, SYBR Green DNA, 72 h; series mostly up to 28.7 µM. In short, it runs like this: as §1
For a further assay, the system named is SC27B. Described as above. The conditions noted are these: P. falciparum in erythrocytes, SYBR Green DNA, 72 h; series mostly up to 28.7 µM. Put shortly: as §1
The next assay deals with TAB109. The assay is described as above. The conditions noted are these: P. falciparum in erythrocytes, SYBR Green DNA, 72 h; series mostly up to 28.7 µM. In short, it runs like this:
as §1

In a further assay the test system is TAB113. Described as above. The conditions noted are these: P. falciparum in erythrocytes, SYBR Green DNA, 72 h; series mostly up to 28.7 µM. Put shortly:
as §1

Another assay concerns TAB165. The assay is described as above. The conditions noted are these: P. falciparum in erythrocytes, SYBR Green DNA, 72 h; series mostly up to 28.7 µM. In short, it runs like this:
as §1

The next assay concerns CRL-7250. Description: Cytotoxic Profiling of Annotated Libraries Using Quantitative High-Throughput Screening (AID 1296008). On max response: on the % scale 0 is the no-effect control and ±100 the full control effect. The conditions noted are these: Five cell lines viability, CellTiter-Glo ATP luminescence, 48-72 h; hits give low values. Put shortly: (§2)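 Cells exposed to compounds for 48 or 72 hr at 37 degrees Celsius. Viability read as ATP-coupled luminescence with CellTiter-Glo after 10 min at room temperature.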
In general terms: Cellular ATP, detected with luciferase, serves as a proxy for viable cell number.

The next assay concerns W2. Nature of the assay: qHTS profiling for inhibitors of Plasmodium falciparum proliferation (AID 504749). Further: potency means the concentration at half of the fitted maximal effect. The conditions noted are these: P. falciparum in erythrocytes, SYBR Green DNA, 72 h; series mostly up to 28.7 µM. In short, it runs like this:
as §1

In another assay the test system is HEK293. Nature of the assay: Cytotoxic Profiling of Annotated Libraries Using Quantitative High-Throughput Screening (AID 1296008). On max response: on the % scale 0 is the no-effect control and ±100 the full control effect. The conditions noted are these: Five cell lines viability, CellTiter-Glo ATP luminescence, 48-72 h; max response: hits give low values. Put shortly:
as §2
Further: nearly all actives have a fitted effect of over 60% in size.

Regarding `CCCCCCCCCC(=O)NO`, the Potency result in the assay with PC15, in the assay with PC26, in the assay on PC49, in the assay on SC27B, in the assay on TAB109 and in the assay with TAB113 was “inactive” each time. The Potency result in the assay on TAB165 was “inactive”.
Turning to `CO/N=C(/C(=O)N[C@@H]1C(=O)N2C(C(=O)O)=C(COC(N)=O)CS[C@H]12)c1ccco1`, the Potency entry in the assay with PC15, in the assay with PC26, in the assay with PC49, with SC27B, in the assay on TAB109 and in the assay on TAB113 was “inactive” each time. Besides, the Potency result in the assay on TAB165 was “inactive”.
For the molecule `CCCCCCCCCCCCCCCCCCCCCC(=O)Nc1ccn([C@@H]2O[C@H](CO)[C@@H](O)[C@@H]2O)c(=O)n1`, the Potency result in the assay with PC15, in the assay with PC26, with PC49, with SC27B, with TAB109 and in the assay on TAB113 was “inactive” throughout. In addition, the Potency result with TAB165 is “inactive”.
As for `CCN(CC)C(=S)S`, the Potency result in the assay on PC15, with PC26, in the assay on PC49, in the assay on SC27B, in the assay with TAB109 and in the assay on TAB113 was “inactive” each time. In addition, the Potency result in the assay with TAB165 was “inactive”.
As for `CC(C)[C@@H](N)C(=O)O`, the Potency entry in the assay on PC15, with PC26, in the assay on PC49, with SC27B, in the assay with TAB109 and in the assay on TAB113 was “inactive” in each case. Further, the Potency entry with TAB165 is “inactive”.
On to `CCCCCc1ccc(C)cc1O`, for which the Potency entry with PC15, with PC26, in the assay with PC49, with SC27B, in the assay with TAB109 and with TAB113 was “inactive” in each case.
With `O=P(O)(O)OP(=O)(O)OP(=O)(O)O`, the Potency result in the assay with PC15, in the assay on PC26, in the assay on PC49, in the assay with SC27B, with TAB109 and in the assay with TAB113 was “inactive” each time. The Potency entry in the assay with TAB165 is “inactive”.
Regarding `CS(=O)(=O)OCC(O)C(O)COS(C)(=O)=O` (centres undefined), the Potency entry in the assay on PC15, in the assay with PC26, with PC49, in the assay on SC27B, with TAB109 and with TAB113 was “inactive” throughout. Besides, the Potency entry with TAB165 is “inactive”.
With `Cc1ncc(COP(=O)(O)O)c(CN)c1O`, the Potency entry with PC15, with PC26, in the assay on PC49, with SC27B, in the assay on TAB109 and in the assay with TAB113 was “inactive” in each case. For the same molecule, the Potency result in the assay on TAB165 is “inactive”.
Regarding `CCOC(=O)C1=C(COCCN)NC(C)=C(C(=O)OC)C1c1ccccc1Cl` (centres undefined), the Potency result with PC15, in the assay on PC26, in the assay with PC49, in the assay with SC27B, in the assay on TAB109 and in the assay on TAB113 was “inactive” throughout.
Consider `COc1ccc2nc(NC(=O)Nc3ccccc3)sc2c1`, for which the Potency entry with PC15, with PC26, in the assay with PC49, in the assay on SC27B, with TAB109 and in the assay on TAB113 was “inactive” in each case. Also, the max response in the assay with CRL-7250 is 1.89%.
Consider `F[Si-2](F)(F)(F)(F)F`, for which the Potency entry in the assay on PC15, in the assay on PC26, in the assay on PC49, in the assay with SC27B, in the assay on TAB109 and with TAB113 was “inactive” each time. In addition, the Potency result in the assay on TAB165 was “inactive”.
For `C[C@]12CC[C@@H]3c4ccc(OC(=O)c5ccccc5)cc4CC[C@H]3[C@@H]1CC[C@@H]2O`, the Potency entry with PC15, in the assay with PC26, with PC49, in the assay with SC27B, in the assay with TAB109 and in the assay on TAB113 was “inactive” in each case. Further, the Potency result with TAB165 was “inactive”. Further, in the assay on W2, the Potency is 10.7 µM (active). The outcome in the assay on CRL-7250 was inactive. For the same molecule, in the assay with HEK293, the max response was -10%.
In the case of `CCN(CC)CCOCCOC(=O)C(CC)(CC)c1ccccc1`, in the assay on CRL-7250, the outcome was inactive.
Take `CN(C)CCCSc1ccccc1NC(=O)/C=C/c1ccccc1`: the Potency entry in the assay on PC15, with PC26, with PC49, in the assay on SC27B, in the assay with TAB113 and with TAB165 was “inactive” each time. Further, the Potency in the assay with W2 was 6.01 µM (active). The max response in the assay on CRL-7250 was -4.07%.
For the molecule `O=C(O)CC/C=C\CC[C@@H]1[C@@H](N2CCCCC2)[C@@H](O)C[C@@H]1OCc1ccc(-c2ccccc2)cc1`, the Potency entry in the assay on PC15, with PC26, with PC49, with SC27B, in the assay on TAB109 and in the assay with TAB113 was “inactive” each time. In addition, in the assay on TAB165, the Potency entry was “inactive”.
In the case of `CCCCC`, the Potency result with PC15, in the assay on PC26, with PC49, in the assay with SC27B, in the assay with TAB109 and in the assay on TAB113 was “inactive” in each case. For the same molecule, the Potency result in the assay on TAB165 was “inactive”.
Take `CC1CCCCN1CCCOC(=O)c1ccccc1` (centres undefined): the Potency entry with PC15, in the assay with PC26, in the assay with PC49, in the assay with SC27B, in the assay with TAB109 and in the assay on TAB113 was “inactive” each time. Moreover, the Potency entry in the assay on TAB165 was “inactive”.
As for `C=C1CC[C@H](O)CC1=C/C=C1\CCC[C@]2(C)[C@@H]([C@H](C)/C=C/[C@H](C)C(C)C)CC[C@@H]12`, the max response in the assay with CRL-7250 is -11.3%.
Take `COc1ccccc1N1CCN(CCCC(=O)c2ccc(F)cc2)CC1`: the Potency entry in the assay on PC15, in the assay with PC26, in the assay on PC49, in the assay with SC27B, in the assay on TAB109 and in the assay with TAB113 was “inactive” each time. For the same molecule, in the assay with TAB165, the Potency result was “inactive”.
For `O=C(OCc1ccccc1)c1ccc(O)cc1`, the Potency result with PC15, in the assay on PC26, in the assay on PC49, in the assay with SC27B, with TAB109 and with TAB113 was “inactive” throughout. In addition, the Potency result in the assay with TAB165 and in the assay on W2 was “inactive” throughout. Also, the max response with CRL-7250 was -9.5%. In addition, the molecule was classed as inactive in the assay on HEK293.
On to `O=[N+]([O-])c1c(Cl)cccc1-c1c[nH]cc1Cl`, for which the Potency entry in the assay with PC15, with PC26, in the assay on PC49, with SC27B, in the assay with TAB109 and with TAB113 was “inactive” throughout. In addition, in the assay with TAB165, the Potency result was “inactive”.
On to `Cn1c(O)c(N=NC(N)=S)c2ccccc21`, for which the Potency result in the assay on PC15, in the assay with PC26 and in the assay on PC49 was “inactive” in each case.
For the molecule `CC(C)(C)c1ccc(CN2CCN(C(c3ccccc3)c3ccc(Cl)cc3)CC2)cc1` (centres undefined), in the assay with CRL-7250, the max response was 1.08%.
With `O=C(O)Cc1cc(I)c(Oc2ccc(O)c(I)c2)c(I)c1`, the Potency entry in the assay with PC15, in the assay on PC26, in the assay with PC49, in the assay on SC27B, in the assay with TAB109 and in the assay on TAB113 was “inactive” throughout. In addition, the Potency result in the assay with TAB165 and in the assay on W2 was “inactive” throughout. For the same molecule, in the assay on CRL-7250, the molecule was classed as inactive.
Take `Cc1cccc(C)c1NC(=O)C1CCCCN1C` (centres undefined): the Potency entry in the assay with PC15, in the assay with PC26, with PC49, in the assay with SC27B, in the assay with TAB109 and in the assay with TAB113 was “inactive” each time. In the assay on TAB165, the Potency result was “inactive”.
Consider `CCCCCCCCCCCCCCCCCC[N+](C)(C)CCC[Si](OC)(OC)OC`, for which the Potency entry with PC15, in the assay on PC26, with PC49, with SC27B, with TAB109 and with TAB113 was “inactive” in each case. Also, in the assay with TAB165, the Potency entry was “inactive”.
Consider `O=C(NCCNCC(O)COc1ccc(O)cc1)N1CCOCC1` (centres undefined), for which the Potency result with PC15, in the assay on PC26, in the assay with PC49, with SC27B, in the assay on TAB109 and in the assay with TAB113 was “inactive” each time. Moreover, the Potency result in the assay on TAB165 is “inactive”.
In the case of `O=C1c2ccccc2C(=O)c2c1ccc(O)c2O`, the Potency result in the assay on PC15, in the assay on PC26, in the assay with PC49, in the assay on SC27B, in the assay with TAB109 and in the assay on TAB113 was “inactive” in each case. Also, the Potency entry with TAB165 and in the assay with W2 was “inactive” in each case. Also, in the assay with CRL-7250, the max response was -3.43%.
With `CCN(CC)CCOc1ccccc1OC`, the Potency result with PC15, in the assay with PC26, with PC49, with SC27B, in the assay on TAB109 and in the assay with TAB113 was “inactive” in each case. The Potency entry with TAB165 is “inactive”.
Take `O=C(O)c1ccc(NC(=O)[C@H](Cc2ccc(O)cc2)NC(=O)c2ccccc2)cc1`: the Potency entry in the assay on PC15, with PC26, with PC49, in the assay on SC27B, with TAB109 and in the assay with TAB113 was “inactive” in each case. In the assay on TAB165, the Potency result is “inactive”.
